Hit rate of the full screen: of about 5,500 compounds, about 2,000 (36%) were called active. Another 18% or so got no clear call; they are omitted. Cut-off read from the data, not from the text of the source: active = normalized growth mostly below about 0.91 (no sharp cut-off); inconclusive = no clear call, values can overlap the other calls; inactive = mostly above about 0.92. The list shows a part of the results.
Assay: chemical genetic growth profiling, strain panel (AID 1159580);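 note: tested at 20 µM; growth read once vehicle control cultures reached saturation at 30 °C; 1 = growth at the plate median or of vehicle wells; lower values mean less growth of the strain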
Conditions: growth OD
[1] = S. cerevisiae deletion strains, locus YDR150W, strain NUM1, stronger effect = lower value
[2] = S. cerevisiae deletion strains, locus YMR263W, strain SAP30, stronger effect = lower value
[3] = S. cerevisiae deletion strains, locus YPL055C, strain LGE1, stronger effect = lower value
[4] = S. cerevisiae deletion strains, locus YPL241C, strain CIN2, stronger effect = lower value

Measured: normalized growth

NCC(O)C1CCCCCCC1 (configuration not stated)
inactive: S. cerevisiae deletion strains, locus YAL040C, strain CLN3, stronger effect = lower value 1.01 | S. cerevisiae deletion strains, locus YCL061C, strain MRC1 (second series), stronger effect = lower value 1.01 | [1] 0.995 | S. cerevisiae deletion strains, locus YDR363W, strain ESC2, stronger effect = lower value 0.994 | S. cerevisiae deletion strains, locus YER002W, strain NOP16, stronger effect = lower value 0.999 | [2] 0.999 | S. cerevisiae deletion strains, locus YNL175C, strain NOP13, stronger effect = lower value 1.01 | S. cerevisiae deletion strains, locus YNL197C, strain WHI3, stronger effect = lower value 1.01 | S. cerevisiae deletion strains, locus YNL224C, strain SQS1, stronger effect = lower value 1 | S. cerevisiae deletion strains, locus YOR083W, strain WHI5 (second series), stronger effect = lower value 1.04 | [3] 0.992 | [4] 1

COc1ccc(CN2C(=O)CSC2c2ccccn2)cc1 (configuration not stated)
inactive: S. cerevisiae deletion strains, locus YAL013W, strain DEP1, stronger effect = lower value 1.01 | S. cerevisiae deletion strains, locus YBR229C, strain ROT2, stronger effect = lower value 0.995 | S. cerevisiae deletion strains, locus YCL061C, strain MRC1, stronger effect = lower value 0.977 | S. cerevisiae deletion strains, locus YDL101C, strain DUN1, stronger effect = lower value 1.01 | S. cerevisiae deletion strains, locus YDL134C, strain PPH21, stronger effect = lower value 1 | [1] 1.01 | S. cerevisiae deletion strains, locus YEL061C, strain CIN8, stronger effect = lower value 1.01 | S. cerevisiae deletion strains, locus YGR078C, strain PAC10, stronger effect = lower value 1.01 | S. cerevisiae deletion strains, locus YHR030C, strain SLT2, stronger effect = lower value 0.998 | S. cerevisiae deletion strains, locus YHR087W, strain rtc3, stronger effect = lower value 1.01 | S. cerevisiae deletion strains, locus YJL187C, strain SWE1, stronger effect = lower value 0.989 | S. cerevisiae deletion strains, locus YJR043C, strain POL32, stronger effect = lower value 0.995 | S. cerevisiae deletion strains, locus YJR075W, strain HOC1, stronger effect = lower value 1.01 | S. cerevisiae deletion strains, locus YKL190W, strain CNB1, stronger effect = lower value 1 | S. cerevisiae deletion strains, locus YLR039C, strain RIC1, stronger effect = lower value 0.97 | S. cerevisiae deletion strains, locus YLR058C, strain SHM2 (second series), stronger effect = lower value 0.991 | S. cerevisiae deletion strains, locus YLR085C, strain ARP6, stronger effect = lower value 0.971 | S. cerevisiae deletion strains, locus YLR262C, strain YPT6, stronger effect = lower value 0.953 | S. cerevisiae deletion strains, locus YML094W, strain GIM5, stronger effect = lower value 1.02 | S. cerevisiae deletion strains, locus YMR219W, strain ESC1, stronger effect = lower value 0.993 | [2] 0.993 | S. cerevisiae deletion strains, locus YNL153C, strain GIM3, stronger effect = lower value 0.999 | S. cerevisiae deletion strains, locus YNL298W, strain CLA4 (second series), stronger effect = lower value 0.994 | S. cerevisiae deletion strains, locus YNL322C, strain KRE1, stronger effect = lower value 1 | S. cerevisiae deletion strains, locus YNR030W, strain Alg12, stronger effect = lower value 1 | S. cerevisiae deletion strains, locus YOL006C, strain TOP1, stronger effect = lower value 0.988 | [3] 1 | [4] 1.07 | S. cerevisiae deletion strains, locus YPR135W, strain CTF4, stronger effect = lower value 0.985 | S. cerevisiae strains, strain wild type, stronger effect = lower value 1

— PubChem BioAssay AID1159580 (chemical genetic matrix, 2015)
